Assay results: PubChem BioAssay (Tox21)
Records with an inconclusive call do not appear. A call without a number means that no potency is given here. Values without a mark were called inactive. Activity calls are given as the source filed them. Unless noted, calls follow the shape of the dose curve; as a rule, active = well fitted cell-killing curve with a large enough effect in the repeat runs; inconclusive = weak or mixed curves, or effect the other way; inactive = no such curve, though single readings can be large or run the other way.

Biological target: Bile acid receptor (Homo sapiens) (UniProt Q96RI1)
Test: qHTS assay to identify small molecule antagonists of the farnesoid-X-receptor (FXR) signaling pathway (AID 743217; active = well fitted inhibition curve with a large enough effect in the signal ratio in the repeat runs, not every such curve was filed as active; the % refers to the signal ratio)
Conditions: HEK293T FXR-UAS-bla, beta-lactamase ratio, CDCA-stimulated, 16 h; series mostly up to 62.6 µM
Procedure, shortened: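 Cells carrying a UAS-driven beta-lactamase reporter (GeneBLAzer FXR-UAS-bla HEK 293T) were plated and rested 5 h at 37 °C. Compounds in DMSO were added alongside chenodeoxycholic acid agonist at 50 uM final and left 16 h at 37 °C before FRET substrate readout.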

Chain of Bile acid receptor (Homo sapiens) (Q96RI1 whole entry, looked up): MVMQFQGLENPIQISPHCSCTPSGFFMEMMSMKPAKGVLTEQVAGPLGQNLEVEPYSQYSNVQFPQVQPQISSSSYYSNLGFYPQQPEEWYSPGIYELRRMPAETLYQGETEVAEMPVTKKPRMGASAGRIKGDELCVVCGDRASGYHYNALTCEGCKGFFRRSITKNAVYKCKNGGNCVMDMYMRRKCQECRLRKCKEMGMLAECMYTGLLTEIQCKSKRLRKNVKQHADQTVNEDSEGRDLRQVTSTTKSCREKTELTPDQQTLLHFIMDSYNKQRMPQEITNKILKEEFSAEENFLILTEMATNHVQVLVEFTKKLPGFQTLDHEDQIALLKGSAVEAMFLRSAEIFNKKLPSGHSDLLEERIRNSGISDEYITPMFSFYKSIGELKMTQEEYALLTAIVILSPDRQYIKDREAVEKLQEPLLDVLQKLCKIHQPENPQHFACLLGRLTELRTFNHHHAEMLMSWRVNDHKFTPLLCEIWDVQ

| SMILES | outcome |
| --- | --- |
| CS(=O)(=O)O | inactive |
| CN1CCN(c2cc3c(cc2F)c(=O)c(C(=O)O)cn3-c2ccc(F)cc2)CC1 | inactive |
| CCOC(=O)c1c(C)n(C)c2ccc(O)cc12 | inactive |
| COC(=O)C1=C(C)NC(C)=C(C(=O)OC)C1c1ccccc1[N+](=O)[O-] | inactive |
| C=CCS(=O)(=O)O | inactive |
| NC(=O)c1ccc(N)cc1 | inactive |
| CCCCOCCOCCOCc1cc2c(cc1CCC)OCO2 | inactive |

Test system: not listed separately
Test: qHTS assay to identify small molecule agonists of the farnesoid-X-receptor (FXR) signaling pathway - cell viability counter screen (AID 743218); also: nearly all actives have a fitted effect of over 45% in size; also: potency is read from the fitted curve at half-maximal effect
Conditions: FXR-bla HEK293T viability, CellTiter-Glo luminescence, 16 h; series mostly up to 62.6 µM
Procedure, shortened: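 Cells were seeded, left 5 h at 37 C and 5% CO2, then dosed with compound in DMSO for 16 h. After the beta-lactamase FRET read, CellTiter-Glo was added and luminescence measured 30 min later.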

| SMILES | Potency | viability change, negative = cytotoxic |
| --- | --- | --- |
| N=C(N)c1ccc(OCCCOc2ccc(C(=N)N)cc2)cc1 | inactive | – |
| CCCCCCCCCCCCCC=O | – | 0% [at 5.95 µM] |
| Cc1ccc(Cl)cc1Cl | inactive | – |
| CN1CCN(c2cc3c(cc2F)c(=O)c(C(=O)O)cn3-c2ccc(F)cc2)CC1 | inactive | – |
| NC(=O)COCCN1CCN(C(c2ccccc2)c2ccc(Cl)cc2)CC1 (centres undefined) | inactive | – |
| CC(=O)Nc1c(I)cc(I)c(C(=O)O)c1I | inactive | – |
| O=C1CCCCCCCCCCCN1 | inactive | – |
| Cc1c(O)cccc1O | inactive | – |
| CCOC(=O)c1c(C)n(C)c2ccc(O)cc12 | inactive | – |
| CO/N=C(/C(=O)N[C@@H]1C(=O)N2C(C(=O)OCOC(=O)C(C)(C)C)=C(C)CS[C@H]12)c1csc(N)n1 | inactive | – |
| CCN1CCC[C@H]1CNC(=O)c1c(O)c(Cl)cc(Cl)c1OC | inactive | – |
| COC(=O)C1=C(C)NC(C)=C(C(=O)OC)C1c1ccccc1[N+](=O)[O-] | inactive | – |
| NC(=O)Nc1ccccc1 | inactive | – |
| CC(=O)OC/C=C(\C)CC/C=C(\C)CCC=C(C)C | inactive | – |
| CC(=O)CC(C)C | inactive | – |
| CCOC(=O)[C@H](CCc1ccccc1)N[C@@H](C)C(=O)N1[C@H](C(=O)O)C[C@@H]2CCC[C@@H]21 | inactive | – |

| SMILES | Potency | viability change, negative = cytotoxic |
| --- | --- | --- |
| CC(C)CNCC(C)C | inactive | – |
| O=C(CCCN1CCC(O)(c2cccc(C(F)(F)F)c2)CC1)c1ccc(F)cc1 | inactive | – |
| NS(=O)(=O)c1cc(C(=O)O)cc(N2CCCC2)c1Oc1ccccc1 | inactive | – |
| CCOC(=O)Nc1ccc(NCc2ccc(F)cc2)nc1N | inactive | – |
| CCN(Cc1ccncc1)C(=O)C(CO)c1ccccc1 (centres undefined) | inactive | – |
| COC(=O)[C@@H](N)Cc1ccc(O)c(O)c1 | inactive | – |
| COC(=O)c1ccc(C)cc1C1=NC(C)(C(C)C)C(=O)N1 (centres undefined) | inactive | – |
| C=CCS(=O)(=O)O | inactive | – |
| NC(=O)c1ccc(N)cc1 | inactive | – |
| CC(C)OC(=O)c1ccccc1 | inactive | – |
| CCCCOCCOCCOCc1cc2c(cc1CCC)OCO2 | inactive | – |
| CCO/C([O-])=N/c1c[n+](N2CCOCC2)no1 | inactive | – |
| CN(C)CCCN1c2ccccc2CCc2ccc(Cl)cc21 | 24.5 µM (active) | – |
| CC(C)(c1ccc(O)cc1)c1ccc(O)cc1 | inactive | – |
| CN1CC(=O)NC1=N | inactive | – |

Biological target: Bile acid receptor (Homo sapiens) (UniProt Q96RI1)
Test: qHTS assay to identify small molecule agonists of the farnesoid-X-receptor (FXR) signaling pathway (AID 743220; active = well fitted activation curve with a large enough effect in the signal ratio in the repeat runs, not every such curve was filed as active; the % refers to the signal ratio)
Conditions: HEK293T FXR-UAS-bla, beta-lactamase FRET ratio, 16 h; series mostly up to 62.6 µM
Procedure, shortened: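 FXR-UAS-bla HEK 293T cells carrying a UAS-driven beta-lactamase reporter were plated for 5 h at 37C/5% CO2, then exposed to DMSO-dissolved Tox21 10K compounds for 16 h at 37C. A LiveBLAzer B/G FRET substrate was loaded for 2 h at room temperature before fluorescence reading.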

| SMILES | outcome |
| --- | --- |
| CS(=O)(=O)O | inactive |
| CN1CCN(c2cc3c(cc2F)c(=O)c(C(=O)O)cn3-c2ccc(F)cc2)CC1 | inactive |
| Cc1c(O)cccc1O | inactive |
| CCOC(=O)c1c(C)n(C)c2ccc(O)cc12 | inactive |
| CO/N=C(/C(=O)N[C@@H]1C(=O)N2C(C(=O)OCOC(=O)C(C)(C)C)=C(C)CS[C@H]12)c1csc(N)n1 | inactive |
| COC(=O)C1=C(C)NC(C)=C(C(=O)OC)C1c1ccccc1[N+](=O)[O-] | inactive |
| CC(=O)CC(C)C | inactive |
| CC(C)CNCC(C)C | inactive |
| O=C(CCCN1CCC(O)(c2cccc(C(F)(F)F)c2)CC1)c1ccc(F)cc1 | inactive |
| C=CCS(=O)(=O)O | inactive |
| NC(=O)c1ccc(N)cc1 | inactive |
| CCCCOCCOCCOCc1cc2c(cc1CCC)OCO2 | inactive |
| CCO/C([O-])=N/c1c[n+](N2CCOCC2)no1 | inactive |
| CN1CC(=O)NC1=N | inactive |

Test system: not listed separately
Test: qHTS assay to identify small molecule antagonists of the farnesoid-X-receptor (FXR) signaling pathway - cell viability counter screen (AID 743221; active = well fitted cell-killing curve with a large enough effect in the repeat runs, not every such curve was filed as active; also: nearly all actives have a fitted effect of over 50% in size; also: potency is read from the fitted curve at half-maximal effect)
Conditions: FXR-bla HEK293T viability, CellTiter-Glo luminescence, 16 h; series mostly up to 62.6 µM
Procedure, shortened: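 Multiplexed counter screen: viability of FXR-bla HEK 293T cells under agonist stimulation by chenodeoxycholic acid (50 uM, final) and test compound for 16 h at 37 C, measured by CellTiter-Glo luminescence in the reporter wells.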

| SMILES | Potency | activity change, negative = cytotoxicity |
| --- | --- | --- |
| N=C(N)c1ccc(OCCCOc2ccc(C(=N)N)cc2)cc1 | inactive | – |
| CCCCCCCCCCCCCC=O | – | -2.35% [at 5.95 µM] |
| Cc1ccc(Cl)cc1Cl | inactive | – |
| NC(=O)COCCN1CCN(C(c2ccccc2)c2ccc(Cl)cc2)CC1 (centres undefined) | inactive | – |
| CC(=O)Nc1c(I)cc(I)c(C(=O)O)c1I | inactive | – |
| O=C1CCCCCCCCCCCN1 | inactive | – |
| Cc1c(O)cccc1O | inactive | – |
| CCOC(=O)c1c(C)n(C)c2ccc(O)cc12 | inactive | – |
| CO/N=C(/C(=O)N[C@@H]1C(=O)N2C(C(=O)OCOC(=O)C(C)(C)C)=C(C)CS[C@H]12)c1csc(N)n1 | inactive | – |
| COC(=O)C1=C(C)NC(C)=C(C(=O)OC)C1c1ccccc1[N+](=O)[O-] | inactive | – |
| NC(=O)Nc1ccccc1 | inactive | – |
| CC(=O)CC(C)C | inactive | – |
| c1cnc(N2CCN(Cc3ccc4c(c3)OCO4)CC2)nc1 | inactive | – |
| CC(C)CNCC(C)C | inactive | – |
| O=C(CCCN1CCC(O)(c2cccc(C(F)(F)F)c2)CC1)c1ccc(F)cc1 | inactive | – |
| NS(=O)(=O)c1cc(C(=O)O)cc(N2CCCC2)c1Oc1ccccc1 | inactive | – |
| CCOC(=O)Nc1ccc(NCc2ccc(F)cc2)nc1N | inactive | – |
| CCN(Cc1ccncc1)C(=O)C(CO)c1ccccc1 (centres undefined) | inactive | – |
| COC(=O)[C@@H](N)Cc1ccc(O)c(O)c1 | inactive | – |
| COC(=O)c1ccc(C)cc1C1=NC(C)(C(C)C)C(=O)N1 (centres undefined) | inactive | – |
| C=CCS(=O)(=O)O | inactive | – |
| NC(=O)c1ccc(N)cc1 | inactive | – |
| CCCCOCCOCCOCc1cc2c(cc1CCC)OCO2 | inactive | – |
| CC1(C)CO[C@@H](CC(=O)O)CN1 | inactive | – |
| CN(C)CCCN1c2ccccc2CCc2ccc(Cl)cc21 | 49 µM (active) | – |
| CC(C)(c1ccc(O)cc1)c1ccc(O)cc1 | inactive | – |
| CN1CC(=O)NC1=N | inactive | – |
